Screens from PubChem BioAssay.
Shown is part of a subset that was picked to be rich in hits.
Pf Dd2 inh = qHTS Primary assay for Inhibitors of Plasmodium falciparum Dd2 growth in vitro. P. falciparum Dd2 growth, SYBR Green, 72 h. Potency, µM (highest dose often 28.9 µM), inactives show at the top dose activity, negative = inhibition, usual class: inhibitors. actives 4.3% (n = 120,000). AID 1347417, 2020; active = well fitted inhibition curve with a large enough effect;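 also: plate controls were DMSO vehicle for no effect and reference drug for full effect; nearly all actives have a fitted effect of over 65% in size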
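Readout: SYBR Green fluorescence, 485 nm excitation, 535 nm emission, after ~16 h lysis at 37C. Before that, Dd2-infected red cells (2.5% hematocrit) grew 72 h with compound, 29 uM top final concentration.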
Starred values were filed as active, the others as inactive; i = inactive; [ ] = another dose, or the depositor's remark. Potency is read from the fitted curve at half-maximal effect.

SMILES	Pf Dd2 inh
Fc1ccc(Cc2nc3nccc(-c4ccc5c(c4)OCCCO5)n3n2)cc1	14.1µM*
Cc1cccc(N2C(=O)CSC23C(=O)N(CC(=O)NCc2ccccc2Cl)c2ccccc23)c1 (configuration not stated)	10µM*
COc1ccc(CCNC(=O)c2c[nH]n3c(=O)c(Cc4ccccc4Cl)c(C)nc23)cc1OC	10µM*
COc1cc(OC)cc(-c2cc3nc(C)c(CCC(=O)Nc4ccc(C(C)=O)cc4)c(C)n3n2)c1	i
Cc1ccc(CNC(=O)N2CCC(Cn3c(C)cnc3C3CCOCC3)CC2)cc1	-23.6%
CCCN1CCN(C(=O)Cn2ncc3c4ccccc4n(Cc4cccc(Cl)c4)c3c2=O)CC1	11.2µM*
Cc1c(C(=O)Nc2ccccc2Cl)oc2ccc(S(=O)(=O)N3CCCCC3)cc12	i
COc1ccc(NC(=O)c2cnc3c(c2)N(C(=O)Cc2ccc(O)cc2)CCC3)cn1	3.4%[44.1 µM]
CCN(CC)CCNCc1ccc(-c2ccccc2)o1	3.16µM*
Cc1cnc(-c2ccccc2)n1C1CCCN(C(=O)COc2ccc(F)cc2)C1 (configuration not stated)	2.82µM*
Cn1c(CO[C@H]2CN(S(=O)(=O)c3ccc(Cl)cc3)C[C@H]2F)nc2ccccc21	i
O=C(CCS(=O)(=O)c1cc(Br)cc2c1N(C(=O)C1CC1)CC2)Nc1ccc(F)cc1	3.98µM*
Cc1c(O)cccc1C(=O)N1CC[C@@H](NC(=O)c2ccccn2)[C@H](O)C1	0.2%
CCOCCCNCc1ccc(-c2ccccc2)o1	11.2µM*
CC1(c2ccccc2)N(Cc2ccccc2F)C(=O)OC12CCN(C(=O)CN1CCOCC1)CC2 (configuration not stated)	i
Nc1cc(N2CC[C@@H](N3CCN(CCc4ccccc4)CC3)[C@H](O)C2)nc(N)n1	i
COc1ccc(-c2nc(C(C)C)nc3c2CCN(C(C)=O)CC3)cc1	i
CCCC1(CO)CCCN(C(=O)CCn2ccc(=O)[nH]c2=O)C1 (configuration not stated)	-18.5%
COC(=O)CCC(=O)N1CCOC(Cc2cccc(C(F)(F)F)c2)C1 (configuration not stated)	-2.8%
Cc1ccc(C(CC(=O)NC(C)C)c2cn(C)c3ccccc23)cc1 (configuration not stated)	i
CCOC(=O)C1(Cc2ccc(F)cc2)CCCN(C(=O)c2cc3nc(C)cc(C)n3n2)C1 (configuration not stated)	i
Cc1cc(C)n(CC2(Cn3cc(C4CCCNC4)nn3)CC2)n1 (configuration not stated)	-10.8%
O=C1Nc2ccccc2CC12CCN2Cc1ccncc1 (configuration not stated)	-10.0%[44.1 µM]
Cc1ccc2nc(-c3ccco3)c(Nc3ccc4c(c3)OCCO4)n2c1	-5.0%
COc1ccc(C(=O)NCc2nnc3ccc(-c4ccc(F)cc4)nn23)cc1OC	-3.6%
SMILES	Pf Dd2 inh
OC[C@]12CCCN[C@@H]1CCN(Cc1cccc(-c3ccccn3)c1)C2	i
COc1ccc(C(=O)N2CC(=O)Nc3ccc(Br)cc3C2c2ccc(F)cc2)cc1OC (configuration not stated)	-24.4%
COc1ccc(CCNC(=O)c2ccc(-n3c(C)cc4c3CCC(C)C4)cc2)cc1OC (configuration not stated)	160.7%[5.79 µM]
O=C1c2c(nc(CNc3ccc(F)cc3)n2Cc2ccccc2)NCCN1CCN1CCCCC1	i
Cc1oc2c(c1C(=O)N1CCOCC1)CN(C(=O)c1ccncc1)CC2	-28.5%
CCC(=O)N1CCc2sc(C(=O)NC3CCCCCC3)cc2C1	-12.9%
O=C(c1ccc2c(c1)N(Cc1cccc(F)c1)C(=O)c1ccccc1S2)N1CCOCC1	-17.4%
COc1ccc(CN2CCc3nc(N(C)C)[nH]c(=O)c3CC2)cc1CN1CCOCC1	28.2%[5.79 µM]
CCOC(=O)C1=C(C)N=C2SC=C(CC(=O)N3CCCC3)N2C1c1ccc(Cl)cc1 (configuration not stated)	-1.1%
COc1cccc(CNC(=O)C2CCc3sc(C(=O)N(C)C)cc3C2)c1 (configuration not stated)	0.1%
COc1ccc(Cn2cc(C(=O)c3ccc(C)c(C)c3)c(=O)c3ccccc32)cc1	11.2µM*
CCCC(=O)N1Cc2ccccc2CC2(CCN(Cc3ccncc3)C2)C1 (configuration not stated)	11.2µM*
CCOC(=O)c1cc(-c2ccccc2)n(CCCC(=O)Nc2ccc(C)cc2Cl)c1C	i
Cc1c(C(=O)Nc2ccc(F)c(Cl)c2)oc2ccc(S(=O)(=O)N(C)C3CCCCC3)cc12	-26.2%
CC(C)n1cc(CN2CCC(CO)(Cc3ccccc3Cl)CC2)cn1	-10.6%
COc1ccc(C2c3c(-c4ccc(F)cc4)n[nH]c3C(=O)N2c2ccccc2)cc1OC (configuration not stated)	-4.1%
CS(=O)(=O)c1ccc(O[C@H]2COCCN(C3CCC3)C2)cc1	-2.9%[44.1 µM]
CC(C)NC(=O)c1cc2c(Cl)nc3ccccc3c2s1	3.3%
CCCN1CCN(CCCNC(=O)Cn2nc(C)n3c(cc4c(OC)cccc43)c2=O)CC1	-4.2%
CN(C)C(C(=O)NCc1nnc2n1CCCC2)c1cccc(F)c1 (configuration not stated)	16.2%
CCn1nccc1C(=O)N1CCN(C(=O)N2CC3CC(C2)[C@H]2CCCC(=O)N2C3)CC1 (some centres not stated)	17.7%
COc1ccc(-c2ccnc3nc(CCc4ccc(OC)c(OC)c4)nn23)c(F)c1	i
COc1ccc(-c2cc(N3CCC(NC(=O)c4ccc(F)cc4F)CC3)n[nH]2)cc1	1.26µM*
Cc1ccc(NC(=O)N2CCC(Oc3ncccc3C(=O)N3CCCCC3)C2)c(C)c1 (configuration not stated)	-19.3%
CC1=C[C@@H](CNC(=O)c2cncnc2)[C@H](C(C)C)C[C@H]1Cc1nnc(-c2ccccc2F)o1	-4.6%
SMILES	Pf Dd2 inh
O=C1NC2(CCCN(Cc3ccncc3)C2)COc2ccccc21 (configuration not stated)	-21.5%[44.1 µM]
Cc1cc(C)c(CNC(=O)c2c(C)sc3ccn(C)c(=O)c23)c(C)c1	-8.4%
CCOc1cc(CNC(=O)C2CCN(c3nc4ccccc4[nH]3)CC2)cc(OCC)c1OCC	28.9%
O=c1ccc(NS(=O)(=O)c2ccccc2)c2n1C[C@H]1C[C@@H]2CN(S(=O)(=O)c2ccccc2)C1	i
CCNC(=O)Cc1ccc(N(Cc2ccc(C)cc2)C(=O)c2ccco2)cc1	i
CN(C)c1nc2c(c(=O)[nH]1)CCN(Cc1cccc(F)c1F)CC2	i[5.79 µM]
Cc1ccc(C)c(N2CCN(CCCNC(=O)c3cnn(-c4cccc(Cl)c4)c3C3CCN(C(=O)OC(C)(C)C)CC3)CC2)c1	1.41µM*
COc1cccc(-c2cc(-c3ccccc3)nc3c(C)noc23)c1	14.1µM*
COCc1nc(CCNC(=O)c2ccc(OC)cc2)no1	46.4%
CC(C)Oc1cccc2c1c(NC(=O)C1CCN(C)C1)nn2Cc1ccccc1 (configuration not stated)	2.24µM*
O=C(c1ccccc1)N1C[C@@H]2C[C@H](C1)c1ccc(C3CCCCC3)c(=O)n1C2	i
Cc1ccc(-c2nc3ccccn3c2Nc2ccc3c(c2)OCO3)cc1	40.6%[0.594 µM]
COCCN1C(=O)c2ccccc2C(C(=O)NCCc2ccccc2)C12CCCC2 (configuration not stated)	-19.7%
CN1CCC(N2C[C@H](O)C[C@H]2c2nc(Cc3ccccc3)no2)CC1	-15.5%[44.1 µM]
O=C(c1ccccc1F)N1CCC(c2nn(Cc3ccccc3)c(=O)[nH]2)CC1	26.6%
